# For part of these data: Measured potencies and affinities stand elsewhere.
# How the values were obtained:
# Design in all cases: scale not given: direction of the effect not stated beside the values
# [1] = biological target: Protein translocase subunit SecA (Escherichia coli (strain K12)) (UniProt P10408); assay: Assay to Identify E. coli SecA ATPase Inhibitors; type: functional; conditions: 30 µM
# [2] = biological target: T1, Ubiquitin-activating enzyme e1, putative (Leishmania donovani (strain BPK282A1)) (UniProt E9BSI1); assay: Leishmania donovani Ubiquitin Activating Enzyme (LdE1); type: functional; conditions: 30 µM
# T1 sequence (whole entry): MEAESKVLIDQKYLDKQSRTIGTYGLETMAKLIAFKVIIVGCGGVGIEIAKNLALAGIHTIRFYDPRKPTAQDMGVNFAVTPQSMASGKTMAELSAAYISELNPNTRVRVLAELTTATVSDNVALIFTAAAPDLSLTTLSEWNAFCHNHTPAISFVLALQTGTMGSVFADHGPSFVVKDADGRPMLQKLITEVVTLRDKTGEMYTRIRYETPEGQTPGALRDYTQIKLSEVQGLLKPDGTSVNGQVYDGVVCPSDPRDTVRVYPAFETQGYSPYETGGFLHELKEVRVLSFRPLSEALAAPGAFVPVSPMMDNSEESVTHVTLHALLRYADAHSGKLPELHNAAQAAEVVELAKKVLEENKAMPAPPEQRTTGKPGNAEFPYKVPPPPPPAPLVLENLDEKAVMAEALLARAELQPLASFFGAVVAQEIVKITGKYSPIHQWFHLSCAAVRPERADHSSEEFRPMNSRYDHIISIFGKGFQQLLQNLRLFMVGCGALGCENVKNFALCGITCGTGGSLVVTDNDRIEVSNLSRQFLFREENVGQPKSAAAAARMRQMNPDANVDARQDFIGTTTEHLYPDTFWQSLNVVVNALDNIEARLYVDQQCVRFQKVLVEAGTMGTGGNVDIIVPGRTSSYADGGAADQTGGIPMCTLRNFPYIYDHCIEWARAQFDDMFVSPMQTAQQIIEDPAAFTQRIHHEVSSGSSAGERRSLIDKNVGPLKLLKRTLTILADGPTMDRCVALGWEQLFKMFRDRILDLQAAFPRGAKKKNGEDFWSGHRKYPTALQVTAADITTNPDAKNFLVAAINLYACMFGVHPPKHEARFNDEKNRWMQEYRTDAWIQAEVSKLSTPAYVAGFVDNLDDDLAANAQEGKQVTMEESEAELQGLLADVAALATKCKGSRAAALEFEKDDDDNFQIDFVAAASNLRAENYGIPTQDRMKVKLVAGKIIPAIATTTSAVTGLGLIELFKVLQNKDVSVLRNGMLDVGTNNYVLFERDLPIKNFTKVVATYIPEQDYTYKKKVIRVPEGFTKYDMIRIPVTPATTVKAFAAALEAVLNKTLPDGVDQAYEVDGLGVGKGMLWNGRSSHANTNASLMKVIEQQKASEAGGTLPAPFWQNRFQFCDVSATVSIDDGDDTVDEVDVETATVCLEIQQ
# [3] = biological target: AMP-activated protein kinase, AMPK (Homo sapiens) (UniProt P54646+O43741+P54619+Q9UGJ0+Q9Y478+Q13131+Q9UGI9); assay: AMP-dependent Kinase enzyme assay. An in vitro enzyme assay that detects ADP turnover that is directly proportional to AMPK activity. This uses naive AMPK that is activated during the assay with MK-8722; type: functional; conditions: 30 µM
# [4] = biological target: Sialic acid-binding Ig-like lectin 9 (Homo sapiens) (UniProt Q9Y336); assay: Hs-Siglec9 ALPHAscreen SOP 20170721; conditions: 10 µM
# Sialic acid-binding Ig-like lectin 9 (Homo sapiens), sequence (Q9Y336 whole entry): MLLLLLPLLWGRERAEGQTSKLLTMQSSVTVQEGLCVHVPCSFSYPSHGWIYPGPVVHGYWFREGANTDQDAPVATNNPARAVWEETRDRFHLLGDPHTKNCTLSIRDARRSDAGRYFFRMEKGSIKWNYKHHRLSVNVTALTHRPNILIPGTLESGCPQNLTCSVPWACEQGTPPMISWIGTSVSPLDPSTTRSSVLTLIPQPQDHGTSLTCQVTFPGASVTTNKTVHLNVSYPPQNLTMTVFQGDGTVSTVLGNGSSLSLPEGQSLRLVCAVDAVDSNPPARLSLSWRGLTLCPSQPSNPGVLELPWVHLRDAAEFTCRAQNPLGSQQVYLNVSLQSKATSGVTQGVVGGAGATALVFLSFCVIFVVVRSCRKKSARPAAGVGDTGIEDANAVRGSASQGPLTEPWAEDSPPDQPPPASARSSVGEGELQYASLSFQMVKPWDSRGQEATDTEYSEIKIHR
# Trypanosoma cruzi = assay: Trypanosoma cruzi phosphomannomutase and mannose-1-phosphate guanylyltransferase assay; type: functional; conditions: 10 µM
# [5] = biological target: T2, Arginase-2, mitochondrial (Homo sapiens) (UniProt P78540); assay: in vitro enzyme assay to detect the production of urea directly proportional to the activity of Arginase II; type: functional; conditions: 33.3 µM; also: in the data most compounds retested in dose-response had high values
# T2 sequence (whole entry): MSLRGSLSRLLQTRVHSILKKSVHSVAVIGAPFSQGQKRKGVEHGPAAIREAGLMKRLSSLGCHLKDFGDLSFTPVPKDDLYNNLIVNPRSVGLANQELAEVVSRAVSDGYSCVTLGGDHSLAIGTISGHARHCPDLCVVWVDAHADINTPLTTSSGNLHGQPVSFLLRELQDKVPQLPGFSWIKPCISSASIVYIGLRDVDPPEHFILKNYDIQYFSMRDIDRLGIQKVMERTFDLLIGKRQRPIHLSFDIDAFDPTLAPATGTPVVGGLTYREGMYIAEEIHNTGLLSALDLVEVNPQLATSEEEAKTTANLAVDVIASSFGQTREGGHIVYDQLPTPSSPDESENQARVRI
# [6] = biological target: T3, Proteasome subunit beta (Trypanosoma cruzi) (UniProt O96673); assay: Trypanosoma cruzi proteasome chymotrypsin-like activity (TcProtChymo) assay.; also: in the data most compounds retested in dose-response had high values; type: functional; conditions: 9.37 µM
# T3 sequence (whole entry): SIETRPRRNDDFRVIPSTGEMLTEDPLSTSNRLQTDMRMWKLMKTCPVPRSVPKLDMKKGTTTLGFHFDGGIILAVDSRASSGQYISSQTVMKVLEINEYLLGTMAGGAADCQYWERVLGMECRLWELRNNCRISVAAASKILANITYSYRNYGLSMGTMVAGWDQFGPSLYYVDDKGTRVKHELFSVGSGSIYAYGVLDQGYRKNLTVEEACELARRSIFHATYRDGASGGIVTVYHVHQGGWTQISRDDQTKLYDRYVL
# Homo sapiens = species: Homo sapiens; assay: To identify inhibition of the IFN signalling (Jak-Stat) pathway via expression of an eGFP reporter gene under the control of an IFN-stimulated response element (ISRE) containing MxA promoter.; type: functional; conditions: 30 µM
# [7] = biological target: T4, Tyrosyl-tRNA synthetase, putative (Trypanosoma cruzi (strain CL Brener)) (UniProt Q4DSP6); assay: Trypanosoma cruzi tyrosyl tRNA synthetase (TcYRS) _High Tyrosine SOP; type: functional; conditions: 30 µM; also: in the data most compounds retested in dose-response had high values
# T4 sequence (whole entry): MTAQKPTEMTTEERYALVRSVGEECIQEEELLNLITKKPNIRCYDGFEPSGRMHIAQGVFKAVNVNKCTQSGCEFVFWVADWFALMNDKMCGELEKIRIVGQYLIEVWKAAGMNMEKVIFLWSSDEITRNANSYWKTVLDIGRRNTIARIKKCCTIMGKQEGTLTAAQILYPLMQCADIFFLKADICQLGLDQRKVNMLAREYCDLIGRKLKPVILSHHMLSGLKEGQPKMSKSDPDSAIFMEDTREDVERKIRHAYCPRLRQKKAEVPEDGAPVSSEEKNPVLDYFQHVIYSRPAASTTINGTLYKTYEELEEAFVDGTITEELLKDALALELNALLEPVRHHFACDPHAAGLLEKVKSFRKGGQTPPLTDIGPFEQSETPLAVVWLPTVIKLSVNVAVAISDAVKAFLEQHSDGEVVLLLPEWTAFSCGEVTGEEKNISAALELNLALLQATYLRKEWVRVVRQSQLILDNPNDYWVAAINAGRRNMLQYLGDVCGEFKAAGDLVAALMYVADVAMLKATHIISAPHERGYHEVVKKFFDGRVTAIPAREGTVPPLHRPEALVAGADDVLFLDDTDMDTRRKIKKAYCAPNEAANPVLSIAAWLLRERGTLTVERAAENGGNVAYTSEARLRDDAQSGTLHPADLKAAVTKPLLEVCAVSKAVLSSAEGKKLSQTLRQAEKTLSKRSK
# [8] = biological target: T4, Tyrosyl-tRNA synthetase, putative (Trypanosoma cruzi (strain CL Brener)); assay: Trypanosoma cruzi tyrosyl tRNA synthetase (TcYRS) SOP; type: functional; conditions: 30 µM
# [9] = biological target: Chromo domain-containing protein 1 (Saccharomyces cerevisiae (strain ATCC 204508 / S288c) (Baker's yeast)) (UniProt P32657); assay: ScCHD-1 Enzyme Inhibition Assay; type: functional; conditions: 30 µM; also: in the data most compounds retested in dose-response had high values
# Chromo domain-containing protein 1 (Saccharomyces cerevisiae (strain ATCC 204508 / S288c) (Baker's yeast)), sequence (P32657 whole entry, the tested form may be a part): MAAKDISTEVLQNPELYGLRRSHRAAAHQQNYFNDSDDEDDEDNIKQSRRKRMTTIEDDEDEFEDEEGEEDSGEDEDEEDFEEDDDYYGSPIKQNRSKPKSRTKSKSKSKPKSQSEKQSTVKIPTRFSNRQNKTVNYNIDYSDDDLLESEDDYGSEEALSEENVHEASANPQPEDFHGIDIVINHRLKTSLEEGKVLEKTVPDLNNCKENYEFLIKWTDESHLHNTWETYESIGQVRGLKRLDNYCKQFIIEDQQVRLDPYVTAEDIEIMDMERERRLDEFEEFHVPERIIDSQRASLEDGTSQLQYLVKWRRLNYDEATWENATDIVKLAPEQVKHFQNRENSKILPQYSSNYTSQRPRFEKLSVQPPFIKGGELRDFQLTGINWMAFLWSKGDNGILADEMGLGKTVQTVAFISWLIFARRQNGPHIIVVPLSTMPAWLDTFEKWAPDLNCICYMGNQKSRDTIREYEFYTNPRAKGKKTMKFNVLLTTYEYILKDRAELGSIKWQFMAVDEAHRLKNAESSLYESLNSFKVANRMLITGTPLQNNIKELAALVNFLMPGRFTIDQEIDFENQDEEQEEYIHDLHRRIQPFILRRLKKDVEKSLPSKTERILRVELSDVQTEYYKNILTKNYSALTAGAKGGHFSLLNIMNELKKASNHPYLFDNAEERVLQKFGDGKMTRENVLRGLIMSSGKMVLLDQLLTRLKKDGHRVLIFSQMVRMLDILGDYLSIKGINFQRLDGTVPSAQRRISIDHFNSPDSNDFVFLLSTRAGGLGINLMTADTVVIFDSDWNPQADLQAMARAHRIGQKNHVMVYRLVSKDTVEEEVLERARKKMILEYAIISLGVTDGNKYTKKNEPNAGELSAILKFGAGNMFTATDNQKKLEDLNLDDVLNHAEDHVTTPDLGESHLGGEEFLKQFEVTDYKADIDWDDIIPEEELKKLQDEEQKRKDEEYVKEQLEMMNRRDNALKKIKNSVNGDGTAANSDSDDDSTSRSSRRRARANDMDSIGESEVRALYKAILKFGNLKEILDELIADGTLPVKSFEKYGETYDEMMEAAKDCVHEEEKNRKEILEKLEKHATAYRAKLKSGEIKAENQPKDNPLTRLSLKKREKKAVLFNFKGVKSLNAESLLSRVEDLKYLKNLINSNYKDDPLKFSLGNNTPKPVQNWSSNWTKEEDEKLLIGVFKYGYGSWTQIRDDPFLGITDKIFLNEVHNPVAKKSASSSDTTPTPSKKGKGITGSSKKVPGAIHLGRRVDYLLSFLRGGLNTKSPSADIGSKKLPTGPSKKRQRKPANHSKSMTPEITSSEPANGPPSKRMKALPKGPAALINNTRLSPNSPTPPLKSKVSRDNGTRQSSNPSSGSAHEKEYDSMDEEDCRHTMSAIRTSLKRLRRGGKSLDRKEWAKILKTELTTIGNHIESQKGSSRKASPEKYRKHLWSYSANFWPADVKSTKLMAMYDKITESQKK
# Protein translocase subunit SecA (Escherichia coli (strain K12)), sequence (P10408 whole entry): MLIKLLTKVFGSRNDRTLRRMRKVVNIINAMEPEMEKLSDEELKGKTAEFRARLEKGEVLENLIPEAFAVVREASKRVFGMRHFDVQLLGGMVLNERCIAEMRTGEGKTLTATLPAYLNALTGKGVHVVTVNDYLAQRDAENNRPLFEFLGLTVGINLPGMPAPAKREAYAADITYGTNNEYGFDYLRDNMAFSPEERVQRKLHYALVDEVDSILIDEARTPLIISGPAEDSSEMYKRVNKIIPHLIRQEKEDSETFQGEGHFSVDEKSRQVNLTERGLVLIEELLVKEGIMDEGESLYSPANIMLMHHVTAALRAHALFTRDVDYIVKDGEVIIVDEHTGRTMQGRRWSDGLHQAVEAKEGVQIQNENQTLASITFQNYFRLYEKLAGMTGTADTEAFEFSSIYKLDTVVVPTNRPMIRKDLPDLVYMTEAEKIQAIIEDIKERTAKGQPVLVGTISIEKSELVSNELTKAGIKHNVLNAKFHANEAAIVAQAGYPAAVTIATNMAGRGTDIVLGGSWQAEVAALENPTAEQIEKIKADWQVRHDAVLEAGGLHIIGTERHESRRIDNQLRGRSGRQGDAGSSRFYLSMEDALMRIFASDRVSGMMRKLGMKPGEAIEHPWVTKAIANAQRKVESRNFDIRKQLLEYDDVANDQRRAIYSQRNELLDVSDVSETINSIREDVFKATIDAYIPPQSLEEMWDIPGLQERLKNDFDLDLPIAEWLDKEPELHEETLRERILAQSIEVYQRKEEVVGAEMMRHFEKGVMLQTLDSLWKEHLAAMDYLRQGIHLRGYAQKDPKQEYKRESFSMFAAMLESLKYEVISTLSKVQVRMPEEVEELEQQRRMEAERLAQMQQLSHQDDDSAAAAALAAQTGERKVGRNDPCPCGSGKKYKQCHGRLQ
SMILES,Percent Effect [1],Percent Effect [2],Percent Effect [3],Percent Effect [4],Percent Effect (Trypanosoma cruzi),Percent Effect [5],Percent Effect [6],Percent Effect (Homo sapiens),Percent Effect [7],Percent Effect [8],Percent Effect [9]
CCOc1ncccc1NC(=O)c1cc(C)c(C)s1,-7.94%,1.39%,3.33%,-1.86%,-2.82%,-2.21%,11.1%,11.6%,-3.16%,2.56%,-0.429%
COc1ccc(CN2C[C@@H]3OCCN(CC4CCCO4)[C@@H]3C2)cc1 (stereo partly specified),-0.662%,10.8%,2.03%,-5.49%,6.16%,-4.78%,17.3%,3.23%,3.24%,12.8%,5.65%
Cc1nc(N(C)C)nc2c1COCC21CCN(C(=O)NC(C)C)C1 (stereo unspecified),-5.29%,0%,-0.0672%,2.32%,2.15%,-2.08%,4.82%,-1.11%,0.99%,18.3%,-4.61%
O=C(O)c1nnn(Cc2cccc(C(F)(F)F)c2)c1-c1cccnc1,2.36%,6.67%,10.2%,-2.89%,-4.13%,-10.4%,8.5%,4%,7.41%,12.8%,-7.79%
c1csc(CN2C[C@@H]3OCCN(CC4CCCO4)[C@@H]3C2)c1 (stereo partly specified),-3.09%,5.48%,-0.633%,5.1%,-1.39%,-1.2%,10.2%,4.94%,5.21%,16.1%,1.15%
O=S(=O)(C1CC1)N1CCOCC2(CCN(c3ccccn3)C2)C1 (stereo unspecified),-6.13%,1.33%,15.1%,-7.58%,-5.7%,-6.51%,7.21%,3.01%,-6.35%,-5.13%,-5.08%
CCN(Cc1ccc2c(c1)OCO2)C(=O)CCc1c(C)nc(C)[nH]c1=O,-1.41%,5.26%,1.51%,7.45%,-4.32%,9.96%,6.85%,21.9%,3.43%,9.76%,-1.69%
COCCCN(C)C1CCCN(Cc2noc(C)n2)C1 (stereo unspecified),-1.35%,2.7%,-5.43%,12.9%,4.18%,-0.554%,-3.05%,11.9%,3.96%,15.8%,-1.13%
Cc1ccc2c(c1)OCCCC2NCc1nnc2n1CCCCC2 (stereo unspecified),-3.75%,2.7%,-4.22%,17.1%,5.57%,2.23%,0.772%,-5.39%,-15.1%,6.17%,-11.7%
CCN1CC2(CC1=O)CN(Cc1cccs1)CCN(C(=O)C(C)C)C2 (stereo unspecified),-5.19%,-5.41%,2.9%,-2.56%,-2.73%,-3.33%,7.35%,-3.43%,4.95%,11%,4.59%
O=C(NCc1ccco1)[C@H]1C[C@H]2OCC[C@H]2N(C(=O)c2ccco2)C1,-4.08%,-2.67%,12.4%,1.43%,-3.09%,-50.4%,12%,-6.88%,-3.12%,-5%,63.9%
CN(C)C(=O)[C@@H]1C[C@@H]2CCN(Cc3nccs3)C[C@@H]2O1,-4.02%,2.7%,4.31%,-1.06%,-3.62%,-3.5%,21.8%,-10.8%,4.32%,7.69%,3.4%
Cc1cc(CN(C)C(=O)NC2CCS(=O)(=O)C2)no1 (stereo unspecified),-1.09%,13%,-2.73%,-9.19%,6.37%,6.11%,11.2%,6.33%,4.76%,18.8%,-18.4%
CNC(=O)c1cccc(C2CNCCN2C(C)=O)c1 (stereo unspecified),0.479%,14.9%,9.34%,-6.16%,-4.15%,-0.232%,10.6%,19.3%,2.15%,3.9%,-8.27%
Cc1nc(CN2CCC(CNC(=O)Nc3ccccn3)CC2)oc1C,-6.4%,2.7%,-0.75%,-0.537%,-1.27%,-0.744%,-1.46%,-2.29%,4.3%,11.1%,-2.16%
Cc1[nH]ccc1C(=O)N1CCC(c2nnc(Cn3cccn3)n2C)CC1,-2.68%,2.74%,-3.04%,10.2%,2.98%,1.6%,6.42%,-10.2%,5.21%,13.6%,1.58%
COc1ccc(OC)c(-c2nc(CN(C)Cc3nncn3C)c(C)o2)c1,-4.01%,11%,12%,-0.646%,-1.57%,0.909%,13.7%,-0.225%,7.53%,15%,-5.1%
Cc1nnc2n1CCN(CCOc1ccccc1)C2,-2.71%,-1.27%,9.45%,-0.787%,-0.308%,3.66%,3.43%,0.176%,2.08%,0%,-7.58%
CCC(NC(=O)C1CCN(S(=O)(=O)N(C)C)CC1)c1ccc(C)c(C)c1 (stereo unspecified),0.26%,0%,0.886%,1.28%,-2.46%,19.3%,8.82%,-10.2%,-2.15%,1.24%,-0.385%
CCn1c(C(=O)N2CCN(C(=O)COC)CC2)cc2ccccc21,-10.4%,13%,-4.96%,23.8%,11.4%,2.49%,-0.169%,10.3%,7.77%,21.9%,-12.3%
CC(C(=O)NCCCn1ccnc1)n1cc(Br)cn1 (stereo unspecified),-3.65%,2.6%,-2.79%,7.47%,3.83%,-33.1%,10.7%,-6.92%,7.53%,18.5%,-2%

# — ChEMBL document CHEMBL3988442, “University of Dundee, Small-Polar-MMV Screening Library” (2021)
